Compound activity (PubChem)
The list is not random: actives were taken first. Their share in the collection is about 6.5%.
HCMV inh – qHTS Assay for inhibitors of the human cytomegalovirus (HCMV); HFF cells, HCMV-luciferase reporter, 72 h; hits give low values; activity change, negative = inhibition, % at 57.5 µM; hit rate 4.5% among 410,000; AID 1259415, 2018; in the data active = activity change below about -60%; inconclusive = no clear call, values can overlap the other calls; inactive = above about -39%
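Cell-based, HFFs, 1000 cells/well, 16 h 37C; cpds in DMSO + HCMV-luc, MOI 1 PFU/cell; 72 h 37C; OneGlo luminescence after 5 min RT; norm. to buffer vs Salinomycin 10uM.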
Vaccinia mCherry – qHTS for Stage-Specific Inhibitors of Vaccinia Orthopoxvirus: mCherry Reporter Primary qHTS. Vaccinia virus mCherry reporter infection, fluorescence. Potency, µM (top dose mostly 36.5 µM), inactives show top-dose activity change, negative = inhibition, hits mostly inhibitors. hit rate 0.63% among 310,000; calls by dose curve; tested in A549 cells; note: potency is the fitted concentration of half-maximal effect; nearly all actives have a fitted effect of over 35% in size
LASV entry inh – qHTS for Inhibitors of binding or entry into cells for Lassa Virus | Lassa virus pseudotype entry inhibition, cell reporter | Potency, µM (doses to about 37.9 µM), inactives show at the top dose activity change, negative = inhibition, actives largely listed as inhibitors | hit rate 1.2% among 300,000 | AID 540256, 2011; calls by dose curve; tested in HEK293 cells; note: potency is the fitted concentration of half-maximal effect; nearly all actives have a fitted effect of over 50% in size
VACV Venus inh – qHTS for Stage-Specific Inhibitors of Vaccinia Orthopoxvirus: Venus Reporter Primary qHTS; Vaccinia virus Venus reporter expression, fluorescence; Potency, µM (titrated, usually from 36.5 µM), inactives show at the highest dose activity change, negative = inhibition, usual class: inhibitors; hit rate 0.46% among 330,000; AID 720580, 2013; calls by dose curve; tested in A549 cells; note: potency is the fitted concentration of half-maximal effect; nearly all actives have a fitted effect of over 30% in size
MARV entry inh – qHTS for inhibitors of binding or entry into cells for Marburg Virus | hit rate 1.8% among 300,000 | Potency, µM (highest dose often 37.8 µM), without a hit: at the top dose activity change, negative = inhibition, usual class: inhibitors | Marburg virus pseudotyped entry inhibition, cell reporter; calls by dose curve; tested in HEK293 cells; note: potency is the fitted concentration of half-maximal effect
FMDV inh – High Throughput Screening for Foot and Mouth Disease Virus Antivirals | Potency, µM (highest dose often 57.9 µM), inactives show at the top dose activity change, negative = inhibition, most hits filed as inhibitors | hit rate 1.2% among 410,000 | AID 1159524, 2015 | FMDV antiviral cell-based qHTS; calls by dose curve; tested in HEK293T cells; note: read-out not given here; potency is the fitted concentration of half-maximal effect; nearly all actives have a fitted effect of over 45% in size
The depositor's hits bear a star; i = inactive; ? = inconclusive; / = no result given; + = active, no number; ! = a repeat was not active; [ ] = another dose, or the depositor's remark. % is set by controls: 0 for no effect and ±100 for the full control effect.

SMILES	HCMV inh	Vaccinia mCherry	LASV entry inh	VACV Venus inh	MARV entry inh	FMDV inh
COc1cccc(OC)c1C(=O)Nc1sc2c(c1C(N)=O)CCN(Cc1ccccc1)C2	-6.9	i	/	-10.8%	/	?
COc1ccccc1N1CCN(C(=O)CN(CCc2ccccc2)S(C)(=O)=O)CC1	?	-8.2%	?	-19.0%	?	/
COc1ccc(CCNC(=O)C(=O)NCC(c2cccs2)S(=O)(=O)c2ccccc2)cc1 (configuration not stated)	-24.4	?	-3.4%[46.1 µM]	?	/	28.2µM*
Cc1ccc(C)c(Cn2cnc3c(cnn3C(C)(C)C)c2=O)c1	?	/	6.31µM*	-18.2%	?	0.0%
CC(=O)c1sc(NCc2ccc(C)cc2)nc1C	6.8	-14.9%	?	-25.8%	10µM*	32.7%
C[C@@H]1C=CCCO[C@]12C(=O)Nc1ccc(O)cc12	/	/	/	/	9.5%[14.2 µM]	/
COc1ccc(-n2c(SCC(=O)Nc3nnc(C)s3)nc3c([nH]c4ccccc43)c2=O)cc1	89.0	-2.8%	-24.9%[46.1 µM]	-18.2%	/	-11.1%
CCOc1ccc(/C=C/C(=O)Nc2ccc3nc(N(CC)CC)cc(C)c3c2)cc1OC	-31.4	-19.9%	?	-13.0%	11.2µM*	-21.6%
Cc1nn(-c2ccccc2)c(C)c1/C=N/Nc1nc2ccccc2[nH]1	?	?	?	-4.8%	12.6µM*	?
Cc1cc(S(=O)(=O)N2CCCCC2CCNC(=O)C(=O)NC2CC2)ccc1F (configuration not stated)	-39.2	-15.4%	?	-11.6%	?	-18.8%
CC(C)CNC(=O)COc1ccc(Sc2ccc(OCC(=O)NCC(C)C)cc2)cc1	?	i	?	-12.6%	12.8%	?
CC(=O)N1CCCC(c2cc(C(=O)Nc3ccccc3)no2)C1 (configuration not stated)	-72.9*	-1.3%	/	4.0%	/	35.5µM*
O=C(Nc1ccc(Oc2ccccc2)cc1)c1ccc2sc([C@H]3C[C@H](O)[C@@H](CO)O3)nc2c1	-100.0*	?	/	?	/	15.8µM*
CCOc1ccc(N(CC(=O)NC2CC3CCC2C3)S(=O)(=O)c2ccc(C)cc2)cc1 (configuration not stated)	4.7	/	/	/	/	-16.5%
O=C(CNC(=O)c1ccc(S(=O)(=O)N2CCCC2)cc1)N/N=C/c1ccccc1Cl	-62.9*	-16.5%	-4.7%	-15.4%	20.4%	?
O=S(=O)(Nc1cccc(Cl)c1)c1ccc2[nH]c3c(c2c1)CCCCCC3	-34.5	?	?	-20.8%	/	50.0%
O=C1C=C(Nc2ccc(F)cc2)c2ccccc2C1=O	34.3	?	?	-16.9%	?	?
Cc1cc2c(cc1S(=O)(=O)NCc1ccccc1)OCC(=O)N2	-87.2*!	-6.8%	7.5%[46.1 µM]	-8.8%	/	7.2%
O=C(CN1CCOCC1)c1ccc2cc[nH]c2c1	1.8	-7.7%	-12.6%	-4.0%	0.2%	16.1%
O=S(=O)(c1ccc2c(c1)CCC2)N1CCN(c2nc(-c3ccccc3)nc3ccccc23)CC1	/	0.0%	/	-15.9%	/	/
CCOC(=O)N1CCN(C(=O)c2cnn(-c3cccc(F)c3)c2-n2cccc2)CC1	?	-10.9%	12.0%[46.1 µM]	-15.6%	/	-10.6%
COc1ccc(-c2nc3cnc(OC)nc3n(CCc3ccccc3)c2=O)cc1	/	/	/	/	/	-13.8%
CCc1ccc(CNC(=O)C2CCCN(c3nn4cc(-c5ccc(F)cc5)nc4s3)C2)cc1 (configuration not stated)	+	i	18.5%[46.1 µM]	-17.5%	/	?
COc1cc(/C=N/NC(=O)c2cccc(NC(=O)c3ccccc3)c2)ccc1O	-81.8*	?	20.3%	-8.3%	5.8%[46.1 µM]	4.1%
O=C(/C=C/c1ccco1)NC(=S)Nc1cccc(-c2nc3ccccc3s2)c1	57.1	-22.9%	-21.0%	?	3.55µM*	-6.3%
SMILES	HCMV inh	Vaccinia mCherry	LASV entry inh	VACV Venus inh	MARV entry inh	FMDV inh
CCN(C(=O)CCS(=O)(=O)c1ccc2c(c1)oc(=O)n2C)c1ccc(OC)cc1	-63.5*!	-21.8%	?	-10.3%	-2.6%[46.1 µM]	-7.4%
COc1cc(SC)ccc1C(=O)Nc1ncc(C)s1	-82.0*	/	?	/	1.46µM*	10µM*
COc1ccc(-c2noc(N3CCC(C(=O)N4CCN(c5cccc(OC)c5)CC4)CC3)n2)cc1	-83.7*	-2.5%[7.34 µM]	-11.3%[46.1 µM]	-9.7%[7.34 µM]	/	?
CCCCc1c(C)nc(Nc2ccc(OC)cc2)[nH]c1=O	-33.9	-22.6%	6.6%	-6.4%	?	-4.3%
CCn1c(C(=O)N2CCCC(C(=O)N3CCN(c4ccccc4)CC3)C2)cc2sccc21 (configuration not stated)	-22.3	-13.8%	/	-13.0%	?	-21.4%
Cc1ccc(/C=N/Nc2ccc(C(=O)O)cc2)s1	-73.3*	-4.1%	1.12µM*	3.9%	?	6.31µM*
COc1cc2sc(-c3ccccc3OC)c(-c3ccc(OCCN4CCCCC4)cc3)c2cc1OC	-18.2	-22.2%	/	?	/	?
CC(=O)Oc1c(-c2ccccc2)oc2c(CC=C(C)C)c3c(c(OC(C)=O)c2c1=O)C=CC(C)(C)O3	/	-1.8%	/	16.0%	/	-5.6%
CCOC(=O)c1sc(NC(=O)Nc2ccccc2F)nc1C	?	-21.1%	?	-17.7%	2.24µM*	?
O=C1C=C(NCc2ccccc2)c2ccccc2C1=O	-83.9*	?	?	11.2µM*	?	-16.3%
c1ccc2nc3ccccc3cc2c1	/	-11.9%	/	2.2%	/	/
CC(C)(C)S(=O)N1CCC[C@@H]1c1noc2cc3ccccc3cc12 (some centres not stated)	-8.4	/	/	/	/	/
N#Cc1c[nH]n2c(NC3CCCC3)c(-c3ccc(Br)cc3)nc12	-14.0	-17.9%	-26.8%[46.1 µM]	-26.5%	?	-14.1%
COc1ccc2[nH]c3nc(SC(C)C)nnc3c2c1	-20.7	-14.2%	2.24µM*	-8.9%	?	12.6µM*
Cc1c(C(=O)NCc2cccnc2)oc2ccc(S(=O)(=O)N3CCCCCC3)cc12	-19.7	/	-14.6%	/	-5.7%	-28.7%
CCOc1ccc(NC(=O)CN2C(=O)C(c3ccccc3)=NC23CCC(C)CC3)cc1 (configuration not stated)	1.3	-13.7%[7.34 µM]	-2.0%[46.1 µM]	-13.1%[7.34 µM]	-17.7%[46.1 µM]	-22.3%
Cc1cn2c(=O)cc(COC(=O)c3cccc(NC(=O)COc4ccc(Cl)cc4)c3)nc2s1	3.2	-14.9%	?	-15.1%	/	-2.2%
